From PubChem BioAssay
Most compounds without a hit are left out; they make up all but 6.7% or so of the library.
Pf_Dd2_growth – blocks growth of Plasmodium falciparum Dd2 parasites. P. falciparum Dd2 growth, SYBR Green, 72 h; hits give low values. activity change, % at 10 µM. 94,000 tested, 2.3% active. AID 1159554; in the data active means activity change below about -80%; inconclusive means no clear call, values can overlap the other calls
T_cruzi_growth-1 – inhibitors of T. cruzi proliferation | inhibition, % at 8.34 µM | T. cruzi beta-gal in NIH3T3, GalScreen luminescence, 90 h | 77,000 tested, 5.9% active;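 active means mean inhibition above about 93%, with at least 55% of replicates each passing it, limit read from the data, passing the limit was not always enough; inconclusive means only one of those two conditions holds; inactive means neither condition holds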
C_diff_HTS – C. difficile growth inhibition; growth activity, negative = inhibition, % at 16 µg/mL (by protocol); 86,000 tested, 0.25% active; AID 1259249; Clostridium difficile clinical isolate growth, OD600, 24 h; hits give low values;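 active means mean growth activity at or below -80% and every replicate also at or below -80%; inconclusive means mean at or below -80% but some replicate above -80%; inactive means mean growth activity above -80%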;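 further: 0% = DMSO wells and -100% = levofloxacin 16 µg/mL wells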
T_cruzi_growth-2 – Trypanosoma cruzi proliferation inhibition. shares compounds with T_cruzi_growth-1. T. cruzi beta-gal in NIH3T3, GalScreen luminescence, 90 h. inhibition, % at 8.35 µM. 5,600 tested, 72% active. AID 651739;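 active means mean replicate inhibition above about 95% and at least 55% of replicates individually reaching it, limit read from the data; inconclusive means only one of the two criteria is met; inactive means neither criterion is met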
T_cruzi_growth-3 – blocks T. cruzi growth in NIH3T3 host cells; shares compounds with T_cruzi_growth-1; T. cruzi beta-gal in NIH3T3, GalScreen luminescence, 90 h; inhibition, % at 2.09 µM; 5,600 tested, 21% active;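 active means mean inhibition above about 95%, with at least 55% of replicates also reaching it, limit read from the data; inconclusive means meets just one of the two conditions; inactive means meets neither condition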;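 further: plate controls were neutral control median for no effect and positive control median for full effect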
3T3_cytotox – kills mouse NIH/3T3 fibroblasts. AID 651742. cytotoxicity (signal decrease), % at 8.35 µM. NIH/3T3 viability, CellTiter-Glo ATP luminescence, 90 h. shares compounds with T_cruzi_growth-1. 5,600 tested, 14% active;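 active means mean signal decrease across replicates above about 35% based on untreated-well scatter, with enough replicates individually passing, limit read from the data; inconclusive means no rule stated though some were filed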;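 further: 0% = median of neutral control wells and 100% = median of positive control wells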
3T3_cytotox_2 – kills mouse NIH/3T3 fibroblasts. shares compounds with T_cruzi_growth-1. NIH/3T3 viability, CellTiter-Glo ATP luminescence, 90 h. inhibition, % at 24.9 µM. 5,600 tested, 56% active. AID 651744;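 active means mean loss of cell viability signal at or above a set limit, and enough replicates individually reaching it; inconclusive means meets only the mean limit or only the replicate share; inactive means meets neither condition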;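 further: 0% = median of neutral control wells and 100% = median of positive control wells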
Numbers without * were called inactive; ? = inconclusive; nt = no result shown; ! = repeats disagree.

SMILES Pf_Dd2_growth T_cruzi_growth-1 C_diff_HTS T_cruzi_growth-2 T_cruzi_growth-3 3T3_cytotox 3T3_cytotox_2
C[C@@H]1CN([C@@H](C)CO)C(=O)c2cc(-c3ccccc3)cnc2O[C@@H]1CN(C)Cc1ccc(C(=O)O)cc1 12 -26 -4 nt nt nt nt
COc1ccc2c3c(n(C)c2c1)[C@H](CO)N(C(=O)C1CCCC1)CC31CN(C(=O)CN(C)C)C1 25 nt nt nt nt nt nt
OC[C@H]1[C@@H](c2ccc(Br)cc2)[C@@H]2CN(Cc3ccccn3)CCCCN12 15 52 1 nt nt nt nt
C/C=C/c1ccc([C@H]2[C@@H](CNC(=O)CC3CC3)N(C(=O)CC)[C@H]2CO)cc1 1 103* -5 52 12 6 12
CN(C)C(=O)c1ccc(-c2ccc([C@@H]3[C@H](CO)N4CCCCN(C(=O)C5CC5)C[C@@H]34)cc2)cc1 -12 67 3 nt nt nt nt
CC(C)CC#Cc1ccc2c(c1)O[C@H](CN(C)S(=O)(=O)c1cccc(F)c1)[C@@H](C)CN([C@H](C)CO)S2(=O)=O -63 119* 7 101* 107* 32 61*
C/C=C/c1ccc2c(c1)O[C@H](CN(C)C(=O)NC(C)C)[C@H](C)CN([C@H](C)CO)S2(=O)=O 13 22 8 nt nt nt nt
CC(C)NC(=O)Nc1ccc2c(c1)C(=O)N([C@@H](C)CO)C[C@@H](C)[C@@H](CN(C)S(=O)(=O)c1cn(C)cn1)O2 35 11 -5 nt nt nt nt
Cc1ccc(S(=O)(=O)Nc2ccc3c(c2)C(=O)N([C@H](C)CO)C[C@@H](C)[C@@H](CN(C)S(=O)(=O)c2ccc(Cl)cc2)OCCCC[C@@H](C)O3)cc1 -85* 119* -4 103* 115* 1 15
C[C@H]1CN([C@@H](C)CO)S(=O)(=O)c2ccc(C3=CCCC3)cc2O[C@H]1CN(C)C(=O)C1CCC1 -38 52 -6 nt nt nt nt
N#C[C@@H]1[C@H](c2ccc(-c3ccccc3)cc2)[C@H](CO)N1C(=O)Cc1ccccc1 -10 ? 11 103* 56 -1 12
Cc1ccc(-c2ccc([C@@H]3[C@@H](CO)N4CCCCN(C(=O)c5ccc(F)cc5)C[C@H]34)cc2)cc1 -4 104* 48 108* 62 33 104*
CN1C(=O)c2cc(NS(C)(=O)=O)ccc2OC[C@H]2O[C@H](CC(=O)NCc3ccccc3)CC[C@@H]21 8 -36 -4 nt nt nt nt
O=C(C[C@@H]1CC[C@H]2[C@@H](COC[C@H](O)CN2CCc2ccccc2)O1)NCc1ccc(Oc2ccccc2)cc1 3 64 nt nt nt nt nt
CO[C@@H]1CN(C)C(=O)c2cc(NS(=O)(=O)c3cccc(F)c3)ccc2OC[C@H](C)N(Cc2cc(F)ccc2F)C[C@@H]1C -49 82 3 nt nt nt nt
C[C@H](CO)N1C[C@H](C)[C@@H](CN(C)Cc2ccc(-c3ccccc3)cc2)Oc2ccc(NC(=O)C3CC3)cc2C1=O -2 22 -8 nt nt nt nt
CN(C)c1ccc2c(c1)[C@@H]1C[C@H](CC(=O)NCc3ccc(Oc4ccccc4)cc3)O[C@@H](CO)[C@@H]1O2 -75 153* -7 47 9 53* 55*
C[C@H](CO)N1C[C@H](C)[C@H](CN(C)C(=O)Nc2ccccc2)OCCCC[C@H](C)Oc2ccc(NC(=O)Nc3ccc(F)cc3)cc2C1=O 9 83 nt nt nt nt nt
O=C(Nc1ccccc1)N1CCCCN2[C@@H](CO)[C@@H](c3ccc(C#Cc4cccnc4)cc3)[C@@H]2C1 -66 105* 40 109* 90 18 81*
C[C@H]1CN([C@@H](C)CO)C(=O)c2ccccc2-c2ccccc2CO[C@H]1CN(C)C(=O)Nc1ccnc(N2CCOCC2)c1 6 105* -5 101* 77 6 33*
C[C@H](CO)N1C[C@H](C)[C@@H](CN(C)C(=O)Nc2ccccc2)OCc2ccccc2-c2ccccc2C1=O 17 54 nt nt nt nt nt
C[C@@H]1CN([C@H](C)CO)S(=O)(=O)c2ccc(-c3ccccc3)cc2O[C@H]1CN(C)C(=O)C1CC1 -2 116 -11 nt nt nt nt
N#Cc1cccc(-c2ccc([C@@H]3[C@H]4CN(C(=O)Nc5ccc(F)cc5)CCCCN4[C@H]3CO)cc2)c1 5 84 48 nt nt nt nt
C[C@@H]1CCCCO[C@@H](CN(C)C)[C@H](C)CN([C@@H](C)CO)C(=O)c2cc(NS(=O)(=O)c3ccccc3)ccc2O1 9 31 -1 nt nt nt nt
